Inconclusive results are not listed. Calls of active or inactive are those of the source. The calls were made as follows, unless noted: active = hit-call score of the fitted dose curve at least 0.9, where 1 is the maximum; inactive = score below 0.9.
Key:
[1] = IUF_NPC2c_oligodendrocyte_migration_120hr: Leibniz Research Institute for Environmental Medicine (IUF) 120-hour Neural Progenitor Cell Migration Assay for Oligodendrocyte Migration (NPC2c) (AID 2284297);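 also: O4-positive oligodendrocyte migration distance divided by radial glia migration distance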
Summary of the method: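 Exposure runs 5 days from differentiation onset at 37C, seven concentrations plus solvent control, DMSO at most 0.1%, applied to primary hNPC spheres on laminin. After fixation, O4 immunostaining gives oligodendrocyte distance from the sphere core, relative to radial glia migration.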

[2] = IUF_NPC2a_radial_glia_migration_120hr: Leibniz Research Institute for Environmental Medicine (IUF) 120-hour Neural Progenitor Cell Migration Assay for Radial Glia Migration (NPC2a) (AID 2284298)
Summary of the method: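 Migration distance in um, sphere core edge to migration-area edge, derived by nuclei-density algorithm from Hoechst images after 120 h compound exposure. Primary hNPC spheres differentiated on poly-D-lysine/laminin in N2 medium, 37C; medium half-replaced day 3.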

[3] = IUF_NPC2a_radial_glia_migration_72hr: Leibniz Research Institute for Environmental Medicine (IUF) 72-hour Neural Progenitor Cell Migration Assay for Radial Glia Migration (NPC2a) (AID 2284299)
Summary of the method: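 Radial glia migration (µm, sphere core edge to migration front, four directions averaged) from brightfield images at 72 h; hNPC spheres differentiating on PDL/laminin in N2 medium, compound exposure at 7 concentrations from plating.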

[4] = IUF_NPC2b_neuronal_migration_120hr: Leibniz Research Institute for Environmental Medicine (IUF) 120-hour Neural Progenitor Cell Migration Assay for Neuron Migration (NPC2b) (AID 2284300)
Summary of the method: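 TUBB3-positive neurons are imaged after 120 h of differentiation, and their mean distance from the sphere edge is normalised to radial glia migration. Single 0.3 mm fetal hNPC spheres on poly-D-lysine/laminin received 7 compound concentrations, ≤0.1% DMSO, refreshed at day 3.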

[5] = IUF_NPC3_neuronal_differentiation_120hr: Leibniz Research Institute for Environmental Medicine (IUF) 120-hour Neuronal Differentiation Assay (NPC3) (AID 2284301)
Summary of the method: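 Value is percent TUBB3-positive neurons among Hoechst-stained nuclei in the migration area, scored by trained CNN after 120 h differentiation. Primary hNPC spheres on poly-D-lysine/laminin, N2 medium, continuous dosing from day 0, half-refeed day 3; DMSO reference.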

[6] = IUF_NPC4_neurite_length_120hr: Leibniz Research Institute for Environmental Medicine (IUF) 120-hour Neuronal Morphology Assay for Neurite Length (NPC4) (AID 2284302)
Summary of the method: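 Neurite length, the mean in um across TUBB3-stained neurons, is derived by skeletonization of high-content images after 120 h differentiation. Compound exposure, 7 concentrations plus solvent control, ran from plating of hNPC spheres on poly-D-lysine/laminin, with medium half-replaced on day 3.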

[7] = IUF_NPC5_oligodendrocyte_differentiation_120hr: Leibniz Research Institute for Environmental Medicine (IUF) 120-hour Oligodendrocyte Differentiation Assay (NPC5) (AID 2284304; active = hit-call score of the fitted dose curve at least 0.9, where 1 is the maximum;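 also: primary human fetal neural progenitor spheres plated to migrate and differentiate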)
Summary of the method: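 Oligodendrocyte differentiation scored as O4-positive cells, found by CNN image analysis, as percent of Hoechst-stained nuclei in the migration area. Scoring followed 5 days of exposure of plated hNPC neurospheres differentiating in DMEM/F12 N2 medium at 37C, with compound refreshed at day 3.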

[8] = IUF_NPC4_neurite_area_120hr: Leibniz Research Institute for Environmental Medicine (IUF) 120-hour Neuronal Morphology Assay for Neurite Area (NPC4) (AID 2284305; active = hit-call score of the fitted dose curve at least 0.9, where 1 is the maximum)
Summary of the method: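 Neurite area (pixels, nuclei excluded) of TUBB3-positive neurons from hNPC spheres differentiating 5 days under continuous exposure at 37 C, 5% CO2. High-content imaging; loss of signal versus DMSO control across 7 concentrations.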

[9] = IUF_NPC2-5_cytotoxicity_72hr: Cytotoxicity Assessment at 72 hours in the Leibniz Research Institute for Environmental Medicine (IUF) Neural Progenitor Cell Migration and Differentiation Assay for Cytotoxicity (NPC2-5) (AID 2284306; active = hit-call score of the fitted dose curve at least 0.9, where 1 is the maximum;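 also: LDH release into supernatant measured by resorufin fluorescence marking membrane damage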)
Summary of the method: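 Membrane-integrity cytotoxicity at 72 h, read as LDH-driven resorufin fluorescence in supernatant. hNPC spheres from fetal cortex differentiate on coated plates in N2 medium, 37C, 5% CO2; seven serial compound concentrations plus solvent control (DMSO ≤0.1%).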

[10] = IUF_NPC2-5_cytotoxicity_120hr: Cytotoxicity Assessment at 120 hours in the Leibniz Research Institute for Environmental Medicine (IUF) Neural Progenitor Cell Migration and Differentiation Assay (NPC2-5) (AID 2284307; active = hit-call score of the fitted dose curve at least 0.9, where 1 is the maximum)
Summary of the method: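 Membrane-integrity loss measured as LDH activity in medium supernatant via resazurin-to-resorufin fluorescence after 120 h exposure. hNPC spheres from GW 16-19 fetal cortex differentiated on poly-D-lysine/laminin, 37C, medium half-refreshed day 3; seven concentrations, DMSO max 0.1%.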

[11] = IUF_NPC2-5_cell_number_120hr: Cell Number Assessment at 120 hours in the Leibniz Research Institute for Environmental Medicine (IUF) Neural Progenitor Cell Migration and Differentiation Assay (NPC2-5) (AID 2284308);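 also: count of Hoechst-stained nuclei in migration zone around plated human neural progenitor spheres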
Summary of the method: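 Counting of all Hoechst-stained nuclei in the migration area at 120 h, versus DMSO control. Primary hNPC spheres differentiated on poly-D-lysine/laminin in N2 medium at 37C, dosed from day 0 (7 concentrations, DMSO ≤0.1%), half-refed day 3.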

[12] = IUF_NPC2-5_viability_120hr: Viability Assessment at 120 hours in the Leibniz Research Institute for Environmental Medicine (IUF) Neural Progenitor Cell Migration and Differentiation Assay (NPC2-5) (AID 2284312)
Summary of the method: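 Alamar blue resorufin fluorescence read after 5 days of differentiation, with compound present from day 0 and replenished at day 3. Primary hNPC spheres on laminin-coated plates, 37C; seven concentrations plus solvent control, fitted against DMSO.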

[13] = read-out: Interleukin-8 (IL8), CXCL8 (gene 3576); assay: BSK_MyoF_IL8: BioMAP Diversity Plus: MyoF Assay for Interleukin-8 (IL8) Biomarker Activity (AID 2284261); settings: primary human lung fibroblasts
Summary of the method: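 IL-8 quantified by ELISA after 24 h compound exposure of primary human lung fibroblasts. SRB staining of parallel cultures flagged cytotoxicity; DMSO served as baseline.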

[14] = read-out: Decorin, DCN (gene 1634); assay: BSK_MyoF_Decorin: BioMAP Diversity Plus: MyoF Assay for Decorin Biomarker Activity (AID 2284265); settings: primary human lung fibroblasts
Summary of the method: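 Decorin protein was quantified by ELISA 24 h after chemical addition to primary human lung fibroblasts and analysed as increase over DMSO. Cytotoxicity was tracked in parallel cultures by SRB total-protein staining read at 560 nm.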

[15] = BSK_MyoF_SRB: Viability Assessment in the BioMAP Diversity Plus: MyoF Assay (AID 2284267); settings: primary human lung fibroblasts;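 also: total protein by SRB absorbance in parallel cultures as cytotoxicity measure; cells assessed 24 h after compound addition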
Summary of the method: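 Cytotoxicity read-out: after 10% TCA fixation, parallel human lung fibroblast cultures were stained with 0.1% SRB at 24 h post-dosing and read at 560 nm; DMSO served as baseline.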

[16] = read-out: Matrix Metallopeptidase 1 (MMP1), MMP1 (gene 4312); assay: BSK_MyoF_MMP1: BioMAP Diversity Plus: MyoF Assay for Matrix Metallopeptidase 1 (MMP1) Biomarker Activity (AID 2284268); settings: primary human lung fibroblasts
Summary of the method: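 Human lung fibroblasts (MyoF system) exposed to chemical for 24 h in 96-well format; MMP1 biomarker quantified by ELISA, with activity fitted in the positive direction relative to DMSO baseline.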

[17] = read-out: TIMP metallopeptidase inhibitor 1 (TIMP1), TIMP1 (gene 7076); assay: BSK_MyoF_TIMP1: BioMAP Diversity Plus: MyoF Assay for TIMP metallopeptidase inhibitor 1 (TIMP1) Biomarker Activity (AID 2284269); settings: primary human lung fibroblasts
Summary of the method: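 TIMP-1 levels were determined by ELISA in human lung fibroblasts treated for 24 h. DMSO served as negative control and baseline for upward curve fitting.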

## O=C(O)c1ccccc1
[1]
  outcome: inactive
[2]
  outcome: inactive
[3]
  outcome: inactive
[4]
  outcome: inactive
[5]
  outcome: inactive
[6]
  outcome: inactive
[7]
  outcome: inactive
[8]
  outcome: inactive
[9]
  outcome: inactive
[10]
  outcome: inactive
[11]
  outcome: inactive
[12]
  outcome: inactive

## N#CSCSc1nc2ccccc2s1
[13]
  AC50: 11.2 µM (active)
[14]
  AC50: 5.27 µM (active)
[15]
  AC50: 5.55 µM (active)
[16]
  AC50: 3.63 µM (active)
[17]
  AC50: 11.4 µM (active)

## C#CCOC(=O)[C@@H](C)Oc1ccc(Oc2ncc(Cl)cc2F)cc1
[1]
  outcome: inactive
[2]
  outcome: inactive
[3]
  outcome: inactive
[4]
  outcome: inactive
[5]
  outcome: inactive
[6]
  outcome: inactive
[8]
  outcome: inactive
[9]
  outcome: inactive
[10]
  outcome: inactive
[11]
  outcome: inactive
[12]
  outcome: inactive

## S=C([S-])NCCNC(=S)[S-].[Mn+2]
[1]
  outcome: inactive
[2]
  outcome: inactive
[3]
  outcome: inactive
[4]
  outcome: inactive
[5]
  outcome: inactive
[6]
  outcome: inactive
[7]
  outcome: inactive
[8]
  outcome: inactive
[9]
  outcome: inactive
[10]
  outcome: inactive
[11]
  outcome: inactive
[12]
  outcome: inactive

## CCCN(CCC)C(=O)SCC
[1]
  outcome: inactive
[2]
  outcome: inactive
[3]
  outcome: inactive
[4]
  outcome: inactive
[5]
  outcome: inactive
[6]
  outcome: inactive
[7]
  outcome: inactive
[8]
  outcome: inactive
[9]
  outcome: inactive
[10]
  outcome: inactive
[11]
  outcome: inactive
[12]
  outcome: inactive

## CCC(C)OC(=O)N1CCCCC1CCO (centres undefined)
[13]
  outcome: inactive
[14]
  outcome: inactive
[15]
  outcome: inactive
[16]
  outcome: inactive
[17]
  outcome: inactive

## Cc1nn(C)c(Oc2ccccc2)c1C=NOCc1ccc(C(=O)OC(C)(C)C)cc1
[1]
  AC50: 12.5 µM (active)
[2]
  AC50: 5.23 µM (active)
[3]
  AC50: 2.48 µM (active)
[4]
  AC50: 6.63 µM (active)
[5]
  outcome: inactive
[6]
  outcome: inactive
[7]
  outcome: inactive
[8]
  outcome: inactive
[9]
  outcome: inactive
[10]
  outcome: inactive
[11]
  AC50: 5.04 µM (active)
[12]
  outcome: inactive
